# Screening results as filed in PubChem BioAssay.
# In the library only some 3.2% were active in any assay of this set; here they are far more common.
# TexasRed fluor: counter-screen for TRb-SRC2 inhibitors: fluorescence interference | TRb/SRC2 Texas Red total fluorescence interference | Potency, µM (highest dose often 106 µM), without a hit: at the top dose fluorescence change, negative = quenching | 0.29% of 280,000 active | AID 1479; active = well fitted curve in either direction with a large enough effect; inconclusive = small, poorly fitted or top-dose-only effect
#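 Human TRβ ligand-binding domain (0.6 uM) and Texas Red SRC2 peptide (20 nM) in Tris buffer with 1 uM T3 and 5% DMSO were incubated with pinned compound for 5 hr at ambient temperature. Total fluorescence was computed as S + 2P (555/632 nm).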
# Tau ThT inhib: blocks human tau fibril formation measured by thioflavin T. Potency, µM (series often up to 57.4 µM), inactives show at the highest dose activity, negative = inhibition, actives largely listed as inhibitors. P10636. 2.1% of 270,000 active. recombinant tau K18 P301L, heparin-induced fibrillization, ThT fluorescence; also: nearly all actives have a fitted effect of over 55% in size
# Target sequence (P10636 561-689 P618L limits assumed): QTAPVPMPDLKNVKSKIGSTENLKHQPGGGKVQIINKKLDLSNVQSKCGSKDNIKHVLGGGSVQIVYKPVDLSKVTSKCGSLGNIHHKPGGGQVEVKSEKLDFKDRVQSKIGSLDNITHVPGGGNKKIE
#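 Using a mix of unlabeled (15 uM) and Alexa 594-labeled (0.24 uM) tau K18 P301L, heparin-triggered fibrillization over 6 hr at 37 C was scored by ThT fluorescence.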
# Tau fibril FP: blocks human tau fibril formation measured by polarization; 0.39% of 280,000 active; AID 1468; K18 P301L tau heparin fibrillization, Alexa594 FP, 6 h; Potency, µM (titrated, usually from 57.7 µM), for the others: at the top dose activity, negative = inhibition, actives largely listed as inhibitors; also: nearly all actives have a fitted effect of over 55% in size
#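 Human tau K18 […] P301L fragment, 15 uM unlabeled plus 0.24 uM Alexa 594-labeled tau (final), with compound and 20 uM heparin in 100 mM sodium acetate pH 7; 6 hr at 37 C, then Alexa 594 FP read.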
# GoLoco inh red: blocks human Gai1 binding to RGS12 GoLoco peptide, red readout. P63096. Gai1:RGS12 GoLoco peptide FP, rhodamine, 10 min. Potency, µM (doses to about 61.6 µM), without a hit: top-dose activity, negative = inhibition, actives largely listed as inhibitors. 0.44% of 230,000 active. AID 880; active = well fitted inhibition curve with a large enough effect, not every such curve was filed as active; inactive = no such curve, though single readings can be large or run the other way; also: nearly all actives have a fitted effect of over 30% in size
# TRb SRC2 PPI: disrupts binding of human TR beta to SRC2; AID 1469; 0.065% of 280,000 active; TRbeta-SRC2 peptide binding, fluorescence polarization; receptor liganded with 1 µM T3; Potency, µM (top dose mostly 106 µM), without a hit: at the highest dose activity change, negative = inhibition, actives largely listed as inhibitors; P10828;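 also: plate controls were bound peptide for no effect and peptide without receptor for full effect; nearly all actives have a fitted effect of over 50% in size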
# Target sequence (P10828 whole entry, looked up): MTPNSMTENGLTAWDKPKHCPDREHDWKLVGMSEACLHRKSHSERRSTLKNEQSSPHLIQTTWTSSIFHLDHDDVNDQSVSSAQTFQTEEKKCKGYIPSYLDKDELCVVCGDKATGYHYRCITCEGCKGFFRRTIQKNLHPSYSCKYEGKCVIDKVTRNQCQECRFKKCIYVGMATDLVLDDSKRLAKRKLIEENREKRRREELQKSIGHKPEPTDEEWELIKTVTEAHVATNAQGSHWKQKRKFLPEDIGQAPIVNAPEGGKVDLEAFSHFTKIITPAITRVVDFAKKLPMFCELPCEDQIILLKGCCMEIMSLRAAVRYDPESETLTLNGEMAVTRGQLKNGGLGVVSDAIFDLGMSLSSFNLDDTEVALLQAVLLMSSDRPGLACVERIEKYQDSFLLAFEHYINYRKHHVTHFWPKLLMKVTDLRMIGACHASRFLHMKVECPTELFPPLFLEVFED
#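 Decrease in fluorescence polarization of 20 nM Texas Red SRC2 coactivator peptide flagged inhibition of its binding to 0.6 uM TRb LBD; 1 uM T3 included, incubation 5 hr, ex 555/em 632 nm.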
# Tau fluor counter: counter-screen for tau fibril formation inhibitors | tau K18 P301L (four-repeat tau fragment) Alexa594 fluorescence, heparin fibrillization | Potency, µM (titrated, usually from 57.7 µM), for inactives: top-dose activity change, negative = decrease | 0.93% of 280,000 active | AID 1463; also: nearly all actives have a fitted effect of over 55% in size
#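 Human K18 P301L tau (15 uM unlabeled plus 0.24 uM Alexa 594-labeled, final) in 100 mM sodium acetate pH 7 was mixed with compound and 20 uM heparin and incubated 6 hr at 37 C.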
# * = called active by the depositor; ? = inconclusive; . = no result given; [ ] = another dose, or the depositor's remark. Unless noted, calls follow the shape of the dose curve; as a rule, active = well fitted curve in the direction sought with a large enough effect; inconclusive = small, poorly fitted or top-dose-only effect, or another doubt; inactive = no such curve, though single readings can be large; an effect the other way counts as inactive or inconclusive. Unless noted, % is scaled to controls: 0 for no effect and ±100 for the full control effect; potency is read from the fitted curve at half-maximal effect.
SMILES,TexasRed fluor,Tau ThT inhib,Tau fibril FP,GoLoco inh red,TRb SRC2 PPI,Tau fluor counter
O=C(O)C(Cc1ccccc1)N1C(=O)/C(=C/c2ccccc2)SC1=S (stereo not drawn),-2%,?,0%,-2%,2%,0%
COC(=O)CC1Oc2ccc(Cl)cc2-n2cc(-c3ccccc3)nc21 (stereo not drawn),0%,-15%,-9%,.,-3%,-24%
S=c1[nH]nc(-c2n[nH]c3c2CCC3)n1/N=C/C=C/c1ccco1,-6%,22µM*,?,-1%,-7%,-24%
CCC(=O)OCCc1ccccc1,-2%[201 µM],.,.,.,6%[201 µM],.
COc1cccc(C2CC(=O)N3CN(C4CCCCC4)CSC3=C2C#N)c1 (stereo not drawn),-1%,35µM*,?,.,0%,-24%
COc1ccc(S(=O)(=O)c2c(Nc3ccccc3F)sc(C(=O)c3cccc(OC)c3)c2N)cc1,-2%,6%,?,.,2%,-20%
Cc1ccc(C)c(C(=O)COc2ccc(C)nc2[N+](=O)[O-])c1,-4%,16µM*,?,8%,2%,?
O=C(CCNc1ccc(Br)cc1)c1cccc([N+](=O)[O-])c1,-3%,?,?,15%,3%,28µM*[quencher]
CC(=O)Nc1ccc(C2=NNC(=Nc3cccc(S(=O)(=O)N(C)C)c3)SC2)cc1,-10%,7.9µM*,?,30%,-4%,14µM*[quencher]
O=C1CC(c2ccco2)CC(O)=C1C=Nc1cc(Cl)ccc1Cl (stereo not drawn),-5%[53 µM],22µM*,?,19%,8%[53 µM],-18%
CCCCCCCCCCCCCCN,-5%[201 µM],.,.,.,3%[201 µM],.
CN(C)c1ccc(N2CN=C3SCC(=O)N3C2)cc1,?,5µM*,13µM*,-1%,16µM*,?
COc1ccc(-c2nc(N/N=C(\C)c3ccc(O)cc3)c3ccccc3n2)cc1,-1%,?,6%,4%,6%,20µM*[quencher]
COc1ccc(OC)c(N2C(=O)C(Cl)=C(N3CCOCC3)C2=O)c1,-5%,14µM*,25µM*,1%,4%,?
Cc1ccc2c(c1)c1cccc3c1n2CCN3CCC(N)=O,-1%,11µM*,?,2%,8%,?
CCN(CC)S(=O)(=O)c1ccc(C(=O)NCCSc2c(-c3ccc(OC)cc3)[nH]c3ccccc23)cc1,-3%,-2%,3%,.,1%,4µM*[quencher]
CCCN(CCO)CCCc1ccccc1,0%,-4%,-10%,4%,1%,-3%
Cc1ccc(CCNC(=O)c2ccc(NC(=O)N3CCSc4ccccc43)cc2)cc1,-1%,-11%,-5%,.,3%,-18%
CC1=C(c2ccc(C)c(C)c2)S(=O)(=O)N(Cc2ccc(C(=O)Nc3cc(F)ccc3F)cc2)C1=O,1%,5%,-14%,.,2%,-15%
NC(=O)CC(NC(=O)Cc1cccc2ccccc12)c1ccc(N2CCc3ccccc3C2)c([N+](=O)[O-])c1 (stereo not drawn),-1%,11µM*,-2%,-2%,-3%,?
COc1cc(SC)ccc1C(=O)N1CCC(Cc2ccccc2)CC1,1%,.,.,.,8%,.
COc1ccc(NC(=O)c2nnn(Cc3nc(-c4cc(OC)c(OC)c(OC)c4)oc3C)c2C)cc1Cl,0.0089µM*[quencher],-10%,2%,.,-22%[53 µM],-15%
Cc1cccc(C2=NN(c3ccccc3)[C@H](CO)[C@H]2c2ccc(Cl)cc2)c1,3%,?,?,3%[88.7 µM],8%,11µM*[quencher]
N/C(=N\OC(=O)/C=C/c1ccccc1)c1ccncc1,-2%,-12%,2%,10%,-6%,-5%
COc1ccc(-c2c(C)nn(-c3ccccc3)c2N)cc1,-7%,-26%,-1%,3%,-6%,-19%
SMILES,TexasRed fluor,Tau ThT inhib,Tau fibril FP,GoLoco inh red,TRb SRC2 PPI,Tau fluor counter
O=C1NC(=S)S/C1=C\c1coc2ccccc2c1=O,14%,7.9µM*,-8%,20%,-23%,-4%
O=C1CCCCCCC1Sc1ccccc1[N+](=O)[O-] (stereo not drawn),-1%,32µM*,?,-1%,-1%,-23%
COc1cc(C2CC(=O)Nc3c2c(=O)n(C)c2ncnn32)cc(OC)c1OC (stereo not drawn),3%,-4%,0%,.,-3%,-4%
c1ccc(-c2nn[nH]n2)c(Nc2cccc3c2CCCC3)c1,-7%,.,.,.,-6%,.
CC(C)N1CCC2(CC1)C(C#N)=C(N)NC(S)=C2C#N,-5%,20µM*,?,.,18%,?
COC1(OC)N=C(NC(=O)Nc2ccccc2)C2(C#N)C(c3ccccc3)C12C#N (stereo not drawn),2%,20µM*,?,-12%,-2%,-25%
COc1cc(/C=C2\SC(=Nc3ccc(O)cc3)NC2=O)cc(OC)c1OC,-4%,.,-2%,10%,5%,-11%
CCN1C(=O)/C(=C\C=C2/C=CC=CN2CC)SC1=S,6%,14µM*,?,338%,12%,-22%
CC(C)(Oc1ccc(-c2cccc3ccccc23)cc1)C(=O)O,.,.,.,3%[14.2 µM],.,.
COc1ccc(-c2nc(-c3ccccc3)c(-c3cc([N+](=O)[O-])ccc3C)[nH]2)cc1O,-5%,?,4%,17%,0%,14µM*[quencher]
O=C(COc1ccc2ccccc2c1)NC1CC(=O)N(c2cccc(F)c2)C1 (stereo not drawn),0%,-14%,-7%,.,6%,-21%
Nc1ncnc2c1nc(Br)n2C1O[C@H]2COP(=O)(O)O[C@@H]2C1O (stereo partly drawn),2%,1%,?,-1%,2%,4%
O=C(Nc1ccc2c(c1)CCCN2C(=O)c1cccs1)c1ccccc1Cl,-2%,-6%,14%,.,-2%,-3%
N#Cc1cccc(NC(=O)N2CC3(CCN(C(=O)c4cc(C(F)(F)F)cc(C(F)(F)F)c4)CC3)C2)c1,.,.,.,5%,.,.
C=CCn1c(=O)/c(=C2/Sc3cc(OC)ccc3N2C)s/c1=C1\C(=O)N(CC)C(=S)N1C,-1%,10µM*,19%,40%,-4%,-20%
O=C(Nc1cccc(S(=O)(=O)Nc2ccc(Cl)cc2)c1)c1cc2c(s1)CCCC2,2%,6%,14µM*,4%,8%,?
COc1ccccc1N1CCN(c2ccc([N+](=O)[O-])cc2Cl)CC1,-1%,8.9µM*,1%,-7%,11%,?
Nn1cnc2c([nH]c3ccccc32)c1=O,1122µM*[quencher],5%,5%,4%,-20%[53 µM],-2%
Clc1ccc(N/N=C/c2cccnc2)cc1,-2%,?,12%,-3%,-1%,16µM*[quencher]
